# Source: PubChem
# Compounds with a hit are over-represented: about 1.2% of the library has one in this group of screens.
# PfHsp40 yeast: restores yeast growth despite PfHsp40 toxicity; S. cerevisiae expressing PfHsp40, growth rescue, ATP luminescence; growth rescue, % at 12.5 µM; 340,000 tested, 0.68% active; in the data active means growth rescue above about 28%, passing the limit was not always enough;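 further: yeast W303a lacking pdr1 and pdr3 grown in galactose medium; growth measured after three days at 30 °C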
# TcdB inh: inhibitors of Clostridioides difficile toxin B glycohydrolase. P18177. TcdB glycohydrolase enzymatic assay, plate reader. inhibition, % at 9.99 µM. 350,000 tested, 0.24% active; in the data active means inhibition above about 10%
# FadD28 FP inh: M. tuberculosis FadD28 bisubstrate binding inhibition | FadD28 bisubstrate probe binding, fluorescence polarization | inhibition, % at 12.5 µM | 360,000 tested, 0.22% active; in the data active means inhibition above about 8.5%, passing the limit was not always enough
# PrP 5UTR inh: inhibition of PrP 5' UTR reporter expression. cell-based PrP 5' UTR mRNA reporter, plate reader. 340,000 tested, 0.35% active. inhibition, % (concentration not given with the values); in the data active means inhibition above about 52%; further: 0 = median of the neutral control wells
# BioA inh: blocks M. tuberculosis BioA enzyme activity. purified M. tuberculosis BioA enzyme, plate reader. inhibition, % at 9.99 µM. 360,000 tested, 0.096% active; in the data active means inhibition above about 40%
# Yp Topo-I inh: Y. pestis Topo-I inhibition via cleavage products; Y. pestis Topo-I cleavage product accumulation, plate reader; activity, % at 10 µM; 360,000 tested, 0.064% active; AID 504884; in the data active means activity above about 50%, passing the limit was not always enough
# Active calls of the source: *; ? = inconclusive; · = no result given.
SMILES,PfHsp40 yeast,TcdB inh,FadD28 FP inh,PrP 5UTR inh,BioA inh,Yp Topo-I inh
CCCOc1ccc2ccccc2c1/C=C1\SC(=O)NC1=O,504.5*,0.3,-8.3,-20.1,13.8,14.2
Cc1cscc1-c1nc(NCC2CC2)nc2ccsc12,·,10.6*,1.4,·,0.3,6.6
O=C(C[C@@H]1C[C@H]2c3cc(NC(=O)c4ccc5c(c4)OCO5)ccc3O[C@H]2[C@@H](CO)O1)NCc1cc(F)ccc1F,·,-0.2,·,·,-1.0,·
O=C(O/N=C(\c1ccccc1)c1ccncc1)c1ccccc1Cl,116.1*,3.9,-4.7,-32.8,-0.7,22.1
CC(=O)c1cccc(NC(=S)NC2CCCCCCC2)c1,-1.1,-0.4,14.1*,-5.9,0.5,3.2
C[C@H](CO)N1C[C@H](C)[C@H](CN(C)S(=O)(=O)c2cn(C)cn2)Oc2ccc(NC(=O)c3ccncc3)cc2CC1=O,·,1.3,·,·,·,·
O=C(O)CCS(=O)(=O)c1cc(Br)cc2c1N(C(=O)C1CC1)CC2,-0.8,0.5,0.8,-12.2,·,4.0
Cc1cc(C)nc(-n2nc(C)c(Sc3ccc(F)cc3)c2N)n1,88.5*,1.7,-2.6,-98.1,-0.5,18.2
Cc1noc(C)c1NC(=O)Nc1ccc2c(c1)CC(=O)N([C@@H](C)CO)C[C@H](C)[C@H](CN(C)Cc1ccc(-c3ccccc3)cc1)O2,·,-0.1,·,·,·,·
CCCCC/C=C/C1=CC(=O)C[C@H](c2ccc3c(c2)OCO3)C1,3.5,-0.6,-2.3,-12.5,2.4,62.8*
CC(C)n1c(NCCO)nc2ccccc21,?,1.1,-0.4,-8.7,·,8.8
O=C(O)c1nn(CCOc2cccc(Cl)c2)c(=O)c2ccccc12,0.5,2.4,-8.4,-16.6,·,-1.2
CN(C(=O)c1cccc(NC(=O)Cc2ccc(NC(=O)C3CCN(S(=O)(=O)c4cccc([N+](=O)[O-])c4)CC3)cc2)c1)C1CCCC1,120.0*,1.1,0.1,-25.3,-0.1,24.9
CC(CNC(=O)COc1ccccc1)OC(=O)Nc1ccc(Cl)c(Cl)c1 (stereo not given),199.7*,·,-4.4,-1.1,1.2,8.7
CNC(=O)C[C@H]1CC[C@@H]2[C@H](COc3ccc(NC(=O)c4cscn4)cc3C(=O)N2C)O1,·,·,·,·,3.0,·
C[C@H](CO)N1C[C@H](C)[C@@H](CN(C)CC2CCCC2)Oc2cc(C#CC(C)(C)O)ccc2S1(=O)=O,·,1.1,·,·,1.4,·
Clc1ccc(CSC(Cn2ccnc2)c2ccc(Cl)cc2Cl)cc1 (stereo not given),146.7*,-0.3,-10.3,-1.0,7.7,57.3*
Clc1ccc(OCc2nn3c(C4CCCCC4)nnc3s2)cc1,-1.3,·,0.0,-9.2,7.1,54.3*
C[C@H]1CN([C@@H](C)CO)C(=O)Cc2cc(NC(=O)Cc3ccccc3)ccc2O[C@H]1CN(C)CC1CCCCC1,·,0.5,·,·,-1.3,·
Nc1nc(Cn2nnc(-c3ccccc3F)n2)nc(N2CCOCC2)n1,40.3*,-1.9,-0.3,-4.7,1.3,7.4
C[C@@H]1CCCCO[C@H](CN(C)S(=O)(=O)c2cccs2)[C@@H](C)CN([C@@H](C)CO)C(=O)c2cc(NS(=O)(=O)c3cccs3)ccc2O1,·,-5.6,·,·,·,·
Cc1ccc(NC(=S)NC(=O)C2CCCC2)c(Br)c1,118.8*,1.1,-5.5,-67.0,1.5,16.8
CC(C)(C)C1CCc2nc(NC(=O)Cc3cn4ccsc4n3)sc2C1 (stereo not given),0.6,·,-0.4,-44.6,2.7,61.8*
COc1ccc(N(C(=O)c2ccncc2)S(=O)(=O)c2ccc(OC)c(OC)c2)cc1,0.6,0.8,-1.2,-22.4,0.8,5.1
CCOC(=O)c1ccc(N2C(=O)CC(N3CCC(O)(c4ccc(Br)cc4)CC3)C2=O)cc1 (stereo not given),0.1,·,-3.5,-9.0,·,1.3
SMILES,PfHsp40 yeast,TcdB inh,FadD28 FP inh,PrP 5UTR inh,BioA inh,Yp Topo-I inh
CC(/C=C1\SC(=S)N(NS(=O)(=O)c2ccc(C)cc2)C1=O)=C\c1ccccc1,?,0.4,11.2*,-10.2,-1.6,15.3
CCN1/C(=C/C=C/c2oc3ccc(-c4ccccc4)cc3[n+]2CC)Oc2ccc(-c3ccccc3)cc21,129.0*,1.2,95.4*,11.2,-201.2,12.1
O=C1C(=O)N(CCCN2CCOCC2)C(c2ccc(F)cc2)/C1=C(/O)c1ccccc1 (stereo not given),62.6*,0.1,-3.2,-21.9,0.0,-0.4
O=C1c2ccccc2NC(c2ccc(-c3cccc([N+](=O)[O-])c3)o2)N1O (stereo not given),232.7*,0.5,-2.4,-15.0,·,-5.0
CN1C(=O)c2cc(NC(=O)C3CCCC3)ccc2OC[C@H]2O[C@@H](CC(=O)NCCc3ccncc3)CC[C@@H]21,·,0.4,·,·,·,·
C[C@H](CO)N1C[C@H](C)[C@H](CN(C)S(C)(=O)=O)Oc2ccc(N(C)C)cc2CC1=O,·,-6.2,·,·,-1.0,·
O=C(NCC1CCCO1)c1sc(=S)n2c1[nH]c(=O)c1ccc(C(=O)N3CCCCC3)cc12 (stereo not given),7.8,·,10.0*,-28.9,1.9,18.2
Cn1c(COc2ccc3ccccc3c2)nnc1SCC(=O)OC1CCCCC1,49.0*,·,-3.1,-12.9,0.8,5.5
CCOC(=O)N(C)C[C@H]1OCc2ccccc2-c2c(n(C)c3ccccc23)C(=O)N([C@@H](C)CO)C[C@H]1C,·,1.7,·,·,1.0,·
COCCCn1c(SCc2ccc(OC)cc2)nc2cc(OC)c(OC)cc2c1=N,-0.6,·,20.9*,-13.5,1.0,7.9
CC1SCC(=NOCc2c(Cl)cccc2Cl)CS1 (stereo not given),59.1*,0.5,0.0,-19.2,-0.7,3.7
Cc1c(C(=O)N(Cc2ccccc2)Cc2cccs2)cnn1-c1ccc(Cl)cc1,116.8*,2.3,-0.1,-38.3,3.3,1.7
O=C(c1cc2ccccc2o1)N1CCN(S(=O)(=O)/C=C/c2ccccc2)CC1,3.2,1.2,-2.0,-20.0,4.2,36.9
COc1ccc(OC(=O)c2ccncc2)cc1,0.1,·,-0.2,-14.6,-1.5,-8.0
C[C@H]1CN([C@@H](C)CO)C(=O)c2cc(C3=CCCC3)cnc2O[C@H]1CN(C)C(=O)CN(C)C,·,-0.8,·,·,-0.2,·
COc1ccc(C(=O)CC(=O)c2ccccc2O)cc1,-0.6,1.9,-2.6,-59.1,3.3,-11.1
COc1ccc(-n2nnnc2SCC(=O)c2ccc(O)c(O)c2)cc1,-2.0,·,11.8*,-18.6,-1.3,-7.7
CCOc1ccc(CCNC(=O)c2ccc3c(=O)[nH]c4c(C(=O)NC(C)C)sc(=S)n4c3c2)cc1,2.1,0.1,21.3*,-4.6,-3.0,2.9
CCCCCCC[C@@H](C/C=C/CCC(=O)N(C)C/C(=C/Cl)C/C(=C\C(=O)N1C[C@H](O)CC1=O)OC)OC,53.7*,0.7,-1.2,-9.7,0.2,26.1
S=C(Nc1cccc(Cl)c1)Nc1cccc2cnccc12,31.4*,·,-2.2,-9.1,·,4.9
O=C(CN1C(=O)NC2(CCOc3ccccc32)C1=O)c1ccc(Cl)cc1 (stereo not given),0.2,0.4,16.3*,-29.8,-0.8,-1.6
Cc1nn(-c2ccccc2)c(N)c1Sc1cccc([N+](=O)[O-])c1,0.0,·,1.2,-18.6,0.7,-5.4
